Laboratory results: PubChem BioAssay AID1159580 (chemical genetic matrix, 2015)
Among all 5,500 compounds or so, about 2,000 (36%) were called active. About 18% were inconclusive and are not listed. The list shows a part of the results. Values without a mark were called inactive. Cut-off read from the data, not from the text of the source: active = normalized growth mostly below about 0.91 (no sharp cut-off); inconclusive = no clear call, values can overlap the other calls; inactive = mostly above about 0.92.

Assay: chemical genetic growth profiling, strain panel (AID 1159580);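 note: tested at 20 µM; growth read once vehicle control cultures reached saturation at 30 °C; 1 = growth at the plate median or of vehicle wells; lower values mean less growth of the strain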
Conditions: growth OD
[1] = S. cerevisiae deletion strains, locus YAL013W, strain DEP1, stronger effect = lower value
[2] = S. cerevisiae deletion strains, locus YBR229C, strain ROT2, stronger effect = lower value
[3] = S. cerevisiae deletion strains, locus YDL101C, strain DUN1, stronger effect = lower value
[4] = S. cerevisiae deletion strains, locus YDR150W, strain NUM1, stronger effect = lower value
[5] = S. cerevisiae deletion strains, locus YEL061C, strain CIN8, stronger effect = lower value
[6] = S. cerevisiae deletion strains, locus YGR078C, strain PAC10, stronger effect = lower value
[7] = S. cerevisiae deletion strains, locus YHR030C, strain SLT2, stronger effect = lower value
[8] = S. cerevisiae deletion strains, locus YHR087W, strain rtc3, stronger effect = lower value
[9] = S. cerevisiae deletion strains, locus YJR043C, strain POL32, stronger effect = lower value
[10] = S. cerevisiae deletion strains, locus YJR075W, strain HOC1, stronger effect = lower value
[11] = S. cerevisiae deletion strains, locus YLR039C, strain RIC1, stronger effect = lower value
[12] = S. cerevisiae deletion strains, locus YLR058C, strain SHM2 (second series), stronger effect = lower value
[13] = S. cerevisiae deletion strains, locus YLR085C, strain ARP6, stronger effect = lower value
[14] = S. cerevisiae deletion strains, locus YLR262C, strain YPT6, stronger effect = lower value
[15] = S. cerevisiae deletion strains, locus YML094W, strain GIM5, stronger effect = lower value
[16] = S. cerevisiae deletion strains, locus YMR219W, strain ESC1, stronger effect = lower value
[17] = S. cerevisiae deletion strains, locus YMR263W, strain SAP30, stronger effect = lower value
[18] = S. cerevisiae deletion strains, locus YNL153C, strain GIM3, stronger effect = lower value
[19] = S. cerevisiae deletion strains, locus YNL298W, strain CLA4 (second series), stronger effect = lower value
[20] = S. cerevisiae deletion strains, locus YNL322C, strain KRE1, stronger effect = lower value
[21] = S. cerevisiae deletion strains, locus YNR030W, strain Alg12, stronger effect = lower value
[22] = S. cerevisiae deletion strains, locus YPL055C, strain LGE1, stronger effect = lower value
[23] = S. cerevisiae deletion strains, locus YPL241C, strain CIN2, stronger effect = lower value
[24] = S. cerevisiae deletion strains, locus YPR135W, strain CTF4, stronger effect = lower value
[25] = S. cerevisiae deletion strains, locus YCL061C, strain MRC1, stronger effect = lower value
[26] = S. cerevisiae deletion strains, locus YDL134C, strain PPH21, stronger effect = lower value
[27] = S. cerevisiae strains, strain wild type, stronger effect = lower value
[28] = S. cerevisiae deletion strains, locus YMR307W, strain GAS1, stronger effect = lower value

COc1ccc(Br)c(-c2nnc(-c3ccccc3[N+](=O)[O-])o2)c1
normalized growth [1]: 0.993 | normalized growth [2]: 1.01 | normalized growth [3]: 0.985 | normalized growth [4]: 0.943 | normalized growth [5]: 0.973 | normalized growth [6]: 1.02 | normalized growth [7]: 0.964 | normalized growth [8]: 1.02 | normalized growth [9]: 0.955 | normalized growth [10]: 0.975 | normalized growth (S. cerevisiae deletion strains, locus YKL190W, strain CNB1, stronger effect = lower value): 1.01 | normalized growth [11]: 1.07 | normalized growth [12]: 1.02 | normalized growth [13]: 0.953 | normalized growth [14]: 1.06 | normalized growth [15]: 1 | normalized growth [16]: 1.01 | normalized growth [17]: 0.978 | normalized growth (S. cerevisiae deletion strains, locus YNL128W, strain TEP1, stronger effect = lower value): 1.04 | normalized growth [18]: 1 | normalized growth [19]: 0.985 | normalized growth [20]: 1.01 | normalized growth [21]: 1 | normalized growth [22]: 0.953 | normalized growth [23]: 0.977 | normalized growth [24]: 1.07

O=[N+]([O-])c1cccnc1Oc1ccc(Cl)cc1
normalized growth [1]: 0.94 | normalized growth [2]: 0.939 | normalized growth [25]: 0.895 (active) | normalized growth [3]: 0.875 (active) | normalized growth [26]: 0.973 | normalized growth [4]: 0.917 | normalized growth [5]: 0.977 | normalized growth [6]: 0.886 (active) | normalized growth [7]: 0.543 (active) | normalized growth [8]: 0.93 | normalized growth [9]: 0.886 (active) | normalized growth [10]: 0.933 | normalized growth [11]: 0.657 (active) | normalized growth [12]: 0.95 | normalized growth [13]: 0.789 | normalized growth [14]: 0.707 (active) | normalized growth [15]: 0.937 | normalized growth [16]: 0.954 | normalized growth [17]: 0.936 | normalized growth [18]: 0.919 (active) | normalized growth [19]: 0.858 | normalized growth [20]: 0.933 (active) | normalized growth [21]: 0.906 | normalized growth [22]: 0.959 | normalized growth [23]: 0.935 | normalized growth [24]: 0.613 (active) | normalized growth [27]: 0.917

O=[N+]([O-])c1ccc(Oc2c(Cl)cccc2Cl)c(Cl)c1Oc1c(Cl)cccc1Cl
normalized growth [1]: 0.98 | normalized growth [2]: 0.981 | normalized growth [3]: 0.95 | normalized growth [26]: 0.993 | normalized growth [4]: 0.992 | normalized growth [5]: 0.998 | normalized growth [6]: 0.984 | normalized growth [7]: 0.956 | normalized growth [8]: 1.04 | normalized growth [9]: 0.961 | normalized growth [10]: 1.04 | normalized growth [11]: 0.902 | normalized growth [12]: 0.991 | normalized growth [13]: 0.976 | normalized growth [14]: 0.949 | normalized growth [15]: 1.01 | normalized growth [16]: 1 | normalized growth [17]: 1.01 | normalized growth [28]: 1.02 | normalized growth [18]: 0.986 | normalized growth [19]: 0.953 | normalized growth [20]: 0.987 | normalized growth [21]: 0.969 | normalized growth [22]: 1 | normalized growth [23]: 0.961 | normalized growth [24]: 0.901

CN1CCCC1c1cccnc1 (stereo not given)
normalized growth [1]: 0.987 | normalized growth (S. cerevisiae deletion strains, locus YAL040C, strain CLN3, stronger effect = lower value): 0.984 | normalized growth (S. cerevisiae deletion strains, locus YCL061C, strain MRC1 (second series), stronger effect = lower value): 0.981 | normalized growth [4]: 0.981 | normalized growth (S. cerevisiae deletion strains, locus YDR363W, strain ESC2, stronger effect = lower value): 1.02 | normalized growth (S. cerevisiae deletion strains, locus YER002W, strain NOP16, stronger effect = lower value): 0.994 | normalized growth [28]: 1.03 | normalized growth [18]: 0.986 | normalized growth (S. cerevisiae deletion strains, locus YNL175C, strain NOP13, stronger effect = lower value): 0.992 | normalized growth (S. cerevisiae deletion strains, locus YNL197C, strain WHI3, stronger effect = lower value): 0.995 | normalized growth (S. cerevisiae deletion strains, locus YNL224C, strain SQS1, stronger effect = lower value): 0.991 | normalized growth [20]: 0.98 | normalized growth (S. cerevisiae deletion strains, locus YOR083W, strain WHI5 (second series), stronger effect = lower value): 0.988 | normalized growth [22]: 1 | normalized growth [23]: 0.984

COc1ccccc1NC(=S)NCCC(=O)O
normalized growth [1]: 1.01 | normalized growth [2]: 1 | normalized growth [25]: 1 | normalized growth [3]: 0.985 | normalized growth [4]: 0.955 | normalized growth [5]: 0.991 | normalized growth [6]: 0.995 | normalized growth [7]: 1.03 | normalized growth [8]: 0.986 | normalized growth (S. cerevisiae deletion strains, locus YJL187C, strain SWE1, stronger effect = lower value): 1.01 | normalized growth [10]: 1.03 | normalized growth [11]: 1.03 | normalized growth [12]: 1.01 | normalized growth [13]: 1.03 | normalized growth [14]: 1.02 | normalized growth [15]: 0.963 | normalized growth [16]: 1.01 | normalized growth [17]: 0.989 | normalized growth [18]: 0.996 | normalized growth [19]: 1.02 | normalized growth [20]: 0.999 | normalized growth [21]: 1.01 | normalized growth [22]: 0.919 | normalized growth [23]: 1.07 | normalized growth [24]: 0.984 | normalized growth [27]: 1.01
